CYP2C19 activ: increases human CYP2C19 enzyme activity | AID 1025 | recombinant CYP2C19, luciferin-H EGE luminescence; stronger effect = higher value; 0 = fully inhibited enzyme, 1 = untreated enzyme | activation factor at 5 µM | P33261 | 96,000 tested, under 10 active;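 active means activation factor of at least 2 at 5 µM in the primary screen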;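 further: 0 = wells with 2.5 mM tranylcypromine and 1 = vehicle-only wells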
Target sequence (P33261 whole entry, looked up): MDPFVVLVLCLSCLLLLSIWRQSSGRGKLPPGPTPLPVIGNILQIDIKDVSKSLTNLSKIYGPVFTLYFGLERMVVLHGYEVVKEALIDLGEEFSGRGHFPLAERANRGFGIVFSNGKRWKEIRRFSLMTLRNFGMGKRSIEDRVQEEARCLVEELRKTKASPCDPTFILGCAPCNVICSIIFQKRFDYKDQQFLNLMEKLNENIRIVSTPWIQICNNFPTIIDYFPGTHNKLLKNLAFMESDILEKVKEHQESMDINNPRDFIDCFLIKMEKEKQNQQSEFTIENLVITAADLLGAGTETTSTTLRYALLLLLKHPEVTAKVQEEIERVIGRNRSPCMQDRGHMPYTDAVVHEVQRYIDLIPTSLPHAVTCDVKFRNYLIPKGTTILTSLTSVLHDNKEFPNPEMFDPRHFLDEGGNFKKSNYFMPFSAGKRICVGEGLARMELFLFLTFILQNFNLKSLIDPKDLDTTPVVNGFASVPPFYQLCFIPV
PostGolgi yeast: growth inhibition of a yeast mutant, post-Golgi transport screen; inhibition, % at 10 µM; 98,000 compounds, 0.9% hits; post-Golgi transport phenotypic cell assay;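 further: yeast cells grown in 1536-well plates; yeast grown about 18 h at 30C before absorbance read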
CYP2C9 activ: activators of human CYP2C9; P11712; recombinant CYP2C9, luciferin-H conversion, luminescence; stronger effect = higher value; factor 1 = untreated enzyme, 0 = blocked; activation factor at 5 µM; 96,000 compounds, 1.4% hits; AID 1024;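 active means activation factor of 2 or more for CYP2C9 at a 5 µM dose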;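 further: 0 = sulfaphenazole-blocked wells and 1 = vehicle-only wells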
CYP2C19 inh: human CYP2C19 inhibition. 96,000 compounds, 21% hits. CYP2C19 Supersomes, luciferin-H EGE luminescence, 30 min. inhibition, % at 5 µM. AID 778;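 active means CYP2C19 inhibition above a set limit at 5 µM in the primary screen, cut at about 50% in these data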;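 further: plate controls were negative control wells for no effect and 2.5 mM tranylcypromine positive control for full effect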
PostGolgi ctrl: yeast control strain growth, post-Golgi counter-screen | 98,000 compounds, 5% hits | inhibition, % at 10 µM | efflux-deficient yeast background strain, growth absorbance A615, 16 h
CYP2C9 inhib: human CYP2C9 inhibition; P11712; inhibition, % at 5 µM; 96,000 compounds, 20% hits; CYP2C9 Supersomes, luciferin-H conversion, luminescence; AID 777;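 active means blocking of liver enzyme CYP2C9 beyond about 50% at 5 µM, limit read from the data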
Active calls of the source: *. Hits are enriched below; roughly 32% of the tested compounds scored in any of these assays. Unless noted, no stated cut-off is given here; in the data, active means inhibition above about 30%; inactive means the rest.

What do the screens show for `O=S(=O)(/N=C(/c1ccc(Cl)cc1)N1CCOCC1)c1ccc(Cl)cc1`?
CYP2C19 activ: 1; PostGolgi yeast: -3.7; CYP2C9 activ: 1; CYP2C19 inh: -0.1; PostGolgi ctrl: -0.9; CYP2C9 inhib: -3.4

Results for COCc1cc(C)nc(SCC(=O)Nc2ccccc2C)c1C#N ?
CYP2C19 activ: 0.1; PostGolgi yeast: -8.6; CYP2C9 activ: 0.7; CYP2C19 inh: 94.2*; PostGolgi ctrl: -0.5; CYP2C9 inhib: 28.0

Results for CCCc1cc(-c2n[nH]c(=S)n2C(C)c2ccccc2)cs1 (stereo not given) ?
CYP2C19 activ: 0.2; PostGolgi yeast: -3.6; CYP2C9 activ: 0; CYP2C19 inh: 80.7*; PostGolgi ctrl: 41.7*; CYP2C9 inhib: 96.8*

What do the screens show for `CC(=O)Nc1c(C(=O)c2ccccc2)oc2ccccc12`?
CYP2C19 activ: 0.6; PostGolgi yeast: 5.7; CYP2C9 activ: 0.8; CYP2C19 inh: 36.2; PostGolgi ctrl: 9.9; CYP2C9 inhib: 18.7

Results for CSc1nc(-c2ccccc2)nc(N2CCN(C)CC2)c1C(C)=O ?
CYP2C19 activ: 0.4; PostGolgi yeast: -23.4; CYP2C9 activ: 0.5; CYP2C19 inh: 56.2*; PostGolgi ctrl: 5.2; CYP2C9 inhib: 52.6*

What do the screens show for `COc1ccc(CNC(=O)CN(c2cccc(OC)c2)S(C)(=O)=O)cc1`?
CYP2C19 activ: 0.1; PostGolgi yeast: -6.1; CYP2C9 activ: 0.8; CYP2C19 inh: 86.7*; PostGolgi ctrl: 8.8; CYP2C9 inhib: 16.9

What do the screens show for `C=CCN(CC=C)S(=O)(=O)c1ccc(NC(=S)NC(=O)c2ccco2)cc1`?
CYP2C19 activ: 0.8; PostGolgi yeast: -7.3; CYP2C9 activ: 1.1; CYP2C19 inh: 18.4; PostGolgi ctrl: -3.0; CYP2C9 inhib: -9.1

Results for CN(C)c1cccc2c(S(=O)(=O)Nc3ccccn3)cccc12 ?
CYP2C19 activ: 0.1; PostGolgi yeast: -23.6; CYP2C9 activ: 1.1; CYP2C19 inh: 92.4*; PostGolgi ctrl: 35.9*; CYP2C9 inhib: -13.0

How did CC(=O)c1c(C)nc2ccc(Cl)cn12 do in these assays?
CYP2C19 activ: 1.1; PostGolgi yeast: 1.1; CYP2C9 activ: 0.9; CYP2C19 inh: -5.5; PostGolgi ctrl: -5.9; CYP2C9 inhib: 7.5

What do the screens show for `CCOC(=O)C1=C(C)NC(=O)NC1c1ccccc1Cl` (stereo not given)?
CYP2C19 activ: 1; PostGolgi yeast: -10.0; CYP2C9 activ: 0.7; CYP2C19 inh: 4.8; PostGolgi ctrl: 9.1; CYP2C9 inhib: 32.2

How did CC(O)CNc1nc2ccccc2n1CC(=O)NCCc1ccc(Cl)cc1 (stereo not given) do in these assays?
CYP2C19 activ: 0.5; PostGolgi yeast: -7.3; CYP2C9 activ: 0.6; CYP2C19 inh: 50.3*; PostGolgi ctrl: -9.4; CYP2C9 inhib: 36.3

What do the screens show for `c1cnn(-c2nc(N3CCOCC3)nc(N3CCOCC3)n2)c1`?
CYP2C19 activ: 1.1; PostGolgi yeast: 3.8; CYP2C9 activ: 0.5; CYP2C19 inh: -12.3; PostGolgi ctrl: 18.6; CYP2C9 inhib: 52.6*

What do the screens show for `Cc1occc1C(=O)Nc1ccccc1C(=O)O`?
CYP2C19 activ: 1; PostGolgi yeast: 17.2; CYP2C9 activ: 0.8; CYP2C19 inh: -4.3; PostGolgi ctrl: 6.3; CYP2C9 inhib: 15.5

What do the screens show for `CCOP(=O)(OCC)c1nc(-c2cccc3ccccc23)oc1NCc1ccccc1`?
CYP2C19 activ: 0.7; PostGolgi yeast: -1.7; CYP2C9 activ: 0.6; CYP2C19 inh: 29.8; PostGolgi ctrl: 27.0; CYP2C9 inhib: 37.1

What do the screens show for `O=C(O)C1C2C=CC(C2)C1C(=O)OC1CC2CCC1C2` (stereo not given)?
CYP2C19 activ: 0.6; PostGolgi yeast: 0.2; CYP2C9 activ: 0.6; CYP2C19 inh: 35.8; PostGolgi ctrl: -3.0; CYP2C9 inhib: 41.9

What do the screens show for `CC(=O)N1CCN(c2nc(C)nc3sc4c(c23)CCC(C)C4)CC1` (stereo not given)?
CYP2C19 activ: 0.2; PostGolgi yeast: -1.1; CYP2C9 activ: 0.1; CYP2C19 inh: 83.3*; PostGolgi ctrl: 13.0; CYP2C9 inhib: 86.4*

How did CN(C)S(=O)(=O)c1cccc(CSc2cccc[n+]2[O-])c1 do in these assays?
CYP2C19 activ: 1; PostGolgi yeast: -11.5; CYP2C9 activ: 0.9; CYP2C19 inh: 4.2; PostGolgi ctrl: 0.8; CYP2C9 inhib: 5.6

How did COc1ccc(/C=N/OC/C(O)=C(\C#N)c2nc3ccccc3[nH]2)cc1 do in these assays?
CYP2C19 activ: 1; PostGolgi yeast: 0.3; CYP2C9 activ: 1; CYP2C19 inh: 1.5; PostGolgi ctrl: -15.4; CYP2C9 inhib: -0.4

How did CCN(CC)CC(C(=O)N(CC)CC)P(=O)(c1ccccc1)c1ccccc1 (stereo not given) do in these assays?
CYP2C19 activ: 1.1; PostGolgi yeast: -2.9; CYP2C9 activ: 1.1; CYP2C19 inh: -10.5; PostGolgi ctrl: 0.6; CYP2C9 inhib: -6.0

How did CCOC(=O)N1CCC(N2C(=O)c3ccccc3C2Nc2ccc3c(c2)OCCO3)CC1 (stereo not given) do in these assays?
CYP2C19 activ: 0.7; PostGolgi yeast: -7.9; CYP2C9 activ: 0.5; CYP2C19 inh: 33.4; PostGolgi ctrl: 13.6; CYP2C9 inhib: 46.6

Results for COc1ccc(-c2nnc(-c3ccc(OCC(C)C)cc3)o2)cc1 ?
CYP2C19 activ: 1; PostGolgi yeast: -2.7; CYP2C9 activ: 0.8; CYP2C19 inh: -1.7; PostGolgi ctrl: 19.1; CYP2C9 inhib: 18.7

How did CCSc1ccccc1C(=O)NCc1ccc(S(N)(=O)=O)cc1 do in these assays?
CYP2C19 activ: 1; PostGolgi yeast: 4.1; CYP2C9 activ: 0.9; CYP2C19 inh: 2.9; PostGolgi ctrl: 8.3; CYP2C9 inhib: 8.2

How did Cc1ccc(/C(N)=N/OC(=O)c2cc(-c3ccccc3)nc3ccccc23)cc1 do in these assays?
CYP2C19 activ: 0.9; PostGolgi yeast: 21.8; CYP2C9 activ: 0.5; CYP2C19 inh: 13.1; PostGolgi ctrl: 30.7*; CYP2C9 inhib: 54.0*

What do the screens show for `CCOc1cccc(SCc2noc(C(=O)NCC3CCCO3)c2C(=O)O)c1` (stereo not given)?
CYP2C19 activ: 0.5; PostGolgi yeast: 16.6; CYP2C9 activ: 0.5; CYP2C19 inh: 53.7*; PostGolgi ctrl: -4.5; CYP2C9 inhib: 50.1*

How did Cc1ccc(C)c(NS(=O)(=O)c2cc(C(=O)Nc3ccccc3-c3ccccc3)ccc2C)c1 do in these assays?
CYP2C19 activ: 0.5; PostGolgi yeast: 1.2; CYP2C9 activ: 0.2; CYP2C19 inh: 53.7*; PostGolgi ctrl: 11.3; CYP2C9 inhib: 80.5*

Results for CCC(C)[C@H](NC(=O)Nc1ccc2c(c1)OCCO2)C(=O)O (stereo not given in full) ?
CYP2C19 activ: 1.1; PostGolgi yeast: 5.7; CYP2C9 activ: 1; CYP2C19 inh: -9.6; PostGolgi ctrl: 11.1; CYP2C9 inhib: 1.8

Compound activity as filed in PubChem.
